Data on 25 molecules can be found in PubChem BioAssay AID434926 (Sanford-Burnham Center for Chemical Genomics, 2010).

The list shows a part of the results. Activity calls are given as the source filed them.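 Rule for the calls: active = at least twofold enzyme activation in any of six single-dose repeats, which the averaged readout prints as negative percent; inactive = the rest.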

The target in the experiment is Intestinal-type alkaline phosphatase (Homo sapiens) (UniProt P09923). Description: enhancement of intestinal alkaline phosphatase activity – biochemical, luminescence, single concentration, uHTS hits, confirmation (AID 434926). The note with it: purified IAP, CDP-Star luminescence, 30 min; at 8.3 µM; active compounds read low.
Chain of Intestinal-type alkaline phosphatase (Homo sapiens) (P09923 whole entry, looked up): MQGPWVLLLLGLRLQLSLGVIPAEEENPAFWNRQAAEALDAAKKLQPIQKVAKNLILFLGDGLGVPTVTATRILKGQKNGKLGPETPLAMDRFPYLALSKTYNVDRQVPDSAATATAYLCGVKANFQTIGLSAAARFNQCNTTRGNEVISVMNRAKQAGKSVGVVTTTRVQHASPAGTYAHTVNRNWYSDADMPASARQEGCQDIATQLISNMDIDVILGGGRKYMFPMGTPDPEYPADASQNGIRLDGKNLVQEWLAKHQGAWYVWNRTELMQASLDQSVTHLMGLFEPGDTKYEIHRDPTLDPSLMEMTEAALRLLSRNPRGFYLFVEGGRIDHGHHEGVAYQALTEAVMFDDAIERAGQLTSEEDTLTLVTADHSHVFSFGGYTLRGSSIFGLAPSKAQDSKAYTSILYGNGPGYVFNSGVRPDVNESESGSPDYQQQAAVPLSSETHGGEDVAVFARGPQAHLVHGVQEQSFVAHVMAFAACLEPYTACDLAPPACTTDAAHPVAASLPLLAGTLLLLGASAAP
Take `O=c1c(/C=N/O)coc2ccc(Cl)cc12`: the activation (%Activity, negative = activation) was -11.6% (inactive).

As for `Cc1ccc(NC(=O)c2cc(-c3ccccc3O)n[nH]2)cc1C`, the activation (%Activity, negative = activation) is -1.54% (inactive).

In the case of `CCC(C(=O)Nc1ccc(C(C)C)cc1)c1ccccc1` (stereo not given), the activation (%Activity, negative = activation) is -30.6% (inactive).

As to `O=C(Nc1ccc(Cl)cc1)c1ccsn1`, the activation (%Activity, negative = activation) is -68.3% (inactive).

Consider `CC(=O)c1ccc(NC(=O)C2CCCN2S(=O)(=O)c2cccs2)cc1` (stereo not given), for which the activation (%Activity, negative = activation) was -85.1% (active).

Turning to `CCOC(=O)c1cn[nH]c1NC(=S)Nc1ccccc1`, the activation (%Activity, negative = activation) was -69.2% (inactive).

For the molecule `COCCSc1nnc(NC(=O)CCS(=O)(=O)Cc2ccccc2)s1`, the activation (%Activity, negative = activation) is -46.9% (inactive).

Consider `COc1ccc2c(c1OC)C(=O)N(c1ncn[nH]1)C2`, for which the activation (%Activity, negative = activation) is 12.6% (inactive).

Regarding `CC(C)(C)OC(=O)NCCCCCNC(=O)c1[nH]cnc1C(=O)Nc1nccs1`, the activation (%Activity, negative = activation) was -6.96% (inactive).

As to `Cc1cc(C)cc(NC(=O)NC2CCN(CC(=O)Nc3cccc(Cl)c3C)CC2)c1`, the activation (%Activity, negative = activation) is 1.71% (inactive).

In the case of `OC(c1nc2ccc(F)cc2[nH]1)C(O)c1nc2ccc(F)cc2[nH]1` (stereo not given), the activation (%Activity, negative = activation) is 24.7% (inactive).

As to `CC(C)Oc1ccc(CCC(=O)NNC(=S)NCc2ccccc2)cc1`, the activation (%Activity, negative = activation) was 46.5% (inactive).

Take `Cc1c(C=O)c2ccccn2c1C(=O)c1ccncc1`: the activation (%Activity, negative = activation) was 5.63% (inactive).

Consider `COc1cccc(CNS(=O)(=O)c2ccc3c(c2)N(C(C)=O)CCS3)c1`, for which the activation (%Activity, negative = activation) is -34.5% (inactive).

Regarding `CCC(C)C(=O)Nc1ccccc1N1CCN(c2ccc(F)cc2)CC1` (stereo not given), the activation (%Activity, negative = activation) is 13.6% (inactive).

`CN1/C(=c2/s/c(=C3/C(=O)N(c4ccccc4)NC3=Nc3ccccc3)n(C)c2=O)C(C)(C)c2ccccc21`: the activation (%Activity, negative = activation) is -2.61% (inactive).

Consider `C[C@H](NC(=O)c1[nH]cnc1C(=O)Nc1nccs1)c1ccccc1`, for which the activation (%Activity, negative = activation) was -3.71% (inactive).

Regarding `c1ccc2[nH]c(-c3nc4ccccc4[nH]3)nc2c1`, the activation (%Activity, negative = activation) is 10.7% (inactive).

With `CCN1/C(=C\c2ccc3ccccc3[n+]2CC)Sc2cc(C)ccc21`, the activation (%Activity, negative = activation) was 32.7% (inactive).

Take `CCCOCC(O)CC(CC)C(=O)NNC(=S)Nc1ccccc1` (stereo not given): the activation (%Activity, negative = activation) was -138% (active).

With `O=C(Nc1ccon1)c1nc[nH]c1C(=O)NCc1ccccc1`, the activation (%Activity, negative = activation) is 88.5% (inactive).

As to `Cc1ccc2c(c1)nnc1nnc(SCC(=O)O)n12`, the activation (%Activity, negative = activation) is 33.9% (inactive).

In the case of `COc1ccc(C2=Nc3cc(C)ccc3OC2)cc1`, the activation (%Activity, negative = activation) was 58.3% (inactive).

`Cn1c(=O)c2c(nc(N/N=C/c3cccs3)n2Cc2ccc(Br)cc2)n(C)c1=O`: the activation (%Activity, negative = activation) was -8.19% (inactive).

As to `c1ccc(CSCCc2ccncc2)cc1`, the activation (%Activity, negative = activation) is -33.2% (active).
